# Test results reported in PubChem BioAssay (NCI).
# About 83,000 compounds went through this panel and 20% of them were active in at least one assay; those are over-represented in the sample as a whole.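 Single-dose data. Exposure time 48 hours. Values below 10 considered active.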 Unmarked numbers belong to inactive results. Calls of active or inactive are those of the source.
# Test system: MCF7 breast
# Test: NCI-60 one-dose screen, 48 h (100 = growth as untreated, 0 = no growth, -100 = all killed)
# Settings: 10 µM unless noted
row,SMILES,growth
1,Cc1ccc(NC(=O)c2ccc(CN3CCN(C)CC3)c(C(F)(F)F)c2)cc1Oc1ccc(-c2[nH]nc3ncnc(N)c23)cc1,54%
2,COc1ccc([C@H]2c3[nH]c4ccccc4c3C[C@@H]3C(=O)N(C4CCN(Cc5ccccc5)CC4)CC(=O)N23)c(OC)c1,51.7%
3,IP(CCCSc1n(Cc2ccc3ccccc3c2)c(-c2ccccc2)c(-c2ccccc2)[n+]1Cc1ccc2ccccc2c1)(c1ccccc1)(c1ccccc1)c1ccccc1,9.71% (active)
4,O=C1NC(=O)c2c1c1c3ccccc3ccc1c1[nH]c3ccccc3c21,3.61% (active)
5,COc1cc(/C=N/n2cnc3oc(-c4ccccc4)cc3c2=N)cc(CN2CCN(C)CC2)c1O,89.3%
6,COC1=C(c2ccccc2)C(=O)C(OC)=C(c2ccccc2)C1=O,85.2%
7,Cc1ccc(-c2csc(N/N=C/c3nc4ccccc4n3C3CC3)n2)cc1,50.2%
8,CC(C)=CCc1c(O)c(CC=C(C)C)c2c(c1O)C(=O)C1=C[C@@H]3C[C@H]4C(C)(C)O[C@@](C/C=C(\C)C(=O)O)(C3=O)[C@@]14O2,-5.87% (active)
9,CN1CCN(c2nc(-c3csc(-c4ccncc4)n3)cc3ccccc23)CC1,67.8%
10,CN1C(=O)N(C)C2C1NN=c1s/c(=C\c3ccccn3)c(=O)n12 (stereo not drawn),91.9%
11,CC(C)SC1=NC(=C(C(=N1)NC2=ClC=CC=C2)C#N)C3=CC=CC=C3,39.9%
12,CC(=O)NC(C)(C)C(=O)N[C@@H](C)C(=O)NC(C)(C)C(=O)N[C@@H](C)C(=O)NC(C)(C)C(=O)N[C@@H](C)C(=O)N[C@@H](CCC(N)=O)C(=O)NC(C)(C)C(=O)N[C@H](C(=O)NC(C)(C)C(=O)NCC(=O)N[C@@H](CC(C)C)C(=O)NC(C)(C)C(=O)N1CCC[C@H]1C(=O)N[C@H](C(=O)NC(C)(C)C(=O)NC(C)(C)C(=O)N[C@@H](CCC(N)=O)C(=O)N[C@@H](CCC(N)=O)C(=O)N[C@H](CO)CC1CCCCC1)C(C)C)C(C)C,17.2% [5 µM]
13,Clc1ccc(-c2csc(N/N=C/c3nc4ccccc4n3C3CC3)n2)cc1,94.2%
14,O=C(NCCCNc1cc(-c2cn(-c3ccccc3)nc2-c2cccc(O)c2)ccn1)Nc1cc(C(F)(F)F)cc(C(F)(F)F)c1,59.1%
15,COc1ccc(-c2ccc3c4c(cccc24)C(=O)N(N2C(=O)c4cccc5cccc(c45)C2=O)C3=O)cc1,15.6%
16,Cc1cc(C(=O)Nc2ccc(SC#N)cc2)c(C)o1,88.1%
17,Oc1ccc(CSc2nnc(-c3cnccn3)o2)c2cccnc12,5.44% (active)
18,O=C(O)c1ccc(-n2cc(CNc3ccc(Cl)cc3)c(-c3ccc(F)cc3)n2)cc1,80.1%
19,Cc1cn(-c2cc(NC(=O)c3cncc(C#Cc4cnc5ccc(OCCCS(C)(=O)=O)nn45)c3)cc(C(F)(F)F)c2)cn1,0.458% (active)

row,SMILES,growth
1,N/C(=N\OC(=O)CSc1nc2ccccc2s1)c1ccc2ccccc2c1,94.2%
2,Nc1nc(-c2cccc([N+](=O)[O-])c2)c(N=Nc2cccc(Cl)c2)s1,19.1%
3,CC[C@@](C)(NC(=O)C(C)(C)NC(=O)[C@@H](NC(=O)[C@@H]1CCCN1C(=O)C(C)(C)NC(=O)[C@H](CC(C)C)NC(=O)CNC(=O)C(C)(C)NC(=O)[C@@H](NC(=O)C(C)(C)NC(=O)[C@H](CCC(N)=O)NC(=O)[C@H](C)NC(=O)C(C)(C)NC(=O)[C@H](C)NC(=O)C(C)(C)NC(=O)[C@@H]1CCCN1C(=O)C(C)(C)NC(C)=O)C(C)C)C(C)C)C(=O)N[C@@H](CCC(N)=O)C(=O)N[C@@H](CCC(N)=O)C(=O)N[C@H](CO)Cc1ccccc1,9.62% [4.25 µM] (active)
4,COc1ccc(-c2nn(-c3ccccc3)cc2/C=C/C(=O)c2ccc(NC(=O)CCCCCCC(=O)NO)cc2)cc1,94.2%
5,Nc1ccc(-c2nnc(SCc3ccc(O)c4ncccc34)o2)cc1,2.52% (active)
6,O=C1Nc2ccc(Cl)cc2/C1=C/c1ccc(OCc2ccc(Br)cc2F)cc1,87.5%
7,C=C1C(=O)O[C@@H]2/C=C(/C)C3=CC(=O)[C@@](C)(C[C@H](OC(=O)/C(C)=C\C)[C@@H]12)O3,13.2%
8,O=C(CCCCCCN1CC(=O)N2[C@@H](c3cccc(Cl)c3)c3[nH]c4ccccc4c3C[C@H]2C1=O)NO,38%
9,CS(=O)(=O)c1ccc(-c2nn(-c3ccccc3)cc2/C=N/NC(=O)c2ccncc2)cc1,93.8%
10,CC(C)=CCc1c2c(c(O)c3c1O[C@]14C(=C[C@@H]5C[C@H]1C(C)(C)O[C@@]4(C/C=C(/C)C(=O)O)C5=O)C3=O)CC(O)C(C)(C)O2 (stereo partly drawn),-41.4% (active)
11,C=C(C)C(=O)O[C@H]1C[C@@]2(C)OC(=CC2=O)/C(CO)=C\[C@H]2OC(=O)C(=C)[C@H]12,-7.53% (active)
12,COc1ccc(-c2nnc(SCc3ccc(O)c4ncccc34)o2)cc1,14.9%
13,Nc1ccc(-c2nnc(SCc3ccc(O)c4ncccc34)n2-c2ccccc2)cc1,5.58% (active)
14,CC(C)N=C(N/C(N)=N/c1nc2ccccc2s1)NC(C)C,43.2%
15,CN1CCN(Cc2ccc(NC(=O)c3cncc(C#Cc4cnc5ccc(NC6CCOCC6)nn45)c3)cc2C(F)(F)F)CC1,-60.3% (active)
16,COc1cc(/C=C/C(=O)c2ccc(NC(=O)CSc3nnc(-c4ccc5nc(-c6ccccc6)[nH]c5c4)o3)cc2)cc(OC)c1OC,43.9%
17,CC(=O)c1ccc(NC(=O)COc2ccc(C3SCC(=O)N3c3ccc(Br)cc3)cc2)cc1 (stereo not drawn),89.6%
18,COc1ccc(Cn2cc3c(c2-c2ccccc2)CCCc2cnoc2-3)cc1,22.9%
19,O=C(CSc1ccc(-c2nc3ccccc3[nH]2)cn1)N1CCN(c2ccccc2F)CC1,55.7%
